# A number with no mark means an inactive call. Results filed as inconclusive are left out. Active and inactive are the calls of the source.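 The calls were made as follows, unless noted: active = cell viability at or below a set limit in both duplicate runs, the limit being the all-compound median minus 4 SD (cut at about 23% in these data, passing the limit was not always enough); inconclusive = no clear call, values can overlap the other calls; inactive = the rest.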
# Assay: doxorubicin toxicity protection in MRP-1 cells – H69AR cells, CellTiter-Glo, duplicate, MRP-1 activator project, pilot screen (AID 807;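 active = viability increase at or above a cutoff of the median across tested compounds plus 3 SD, cut at about 8.5% in these data, passing the limit was not always enough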;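 also: compound pretreatment 18-22 h then 72 h combined with doxorubicin; 0% = doxorubicin alone and 100% = vehicle without doxorubicin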)
# Conditions: H69AR viability with doxorubicin, CellTiter-Glo luminescence; at 10 µM; hits give high values
row,SMILES,viability increase [%]
1,CCOc1ccc(N2CC(C(=O)Nc3ccccc3OC)CC2=O)cc1 (stereo not given),-1.73
2,O=C(Cn1ncc2c1-c1ccccc1OC2)N1CCN(c2ccccn2)CC1,-1.13
3,CC1CN(c2c3c(nc4ncnn24)CCCC3)CC(C)O1 (stereo not given),-1.41
4,CCOC(=O)C(CC)n1nc(C)n2c(cc3sccc32)c1=O (stereo not given),-2.34
5,CCOC(=O)CN(C(=O)c1ccccc1)c1ccccc1C,-0.66
6,Cc1ccc(-n2ncc3c(N4CCCC(C)C4)ncnc32)c(C)c1 (stereo not given),-8.5
7,CCN1CCN(C(c2cccs2)C(C)NC(=O)c2ccccc2)CC1 (stereo not given),-0.71
8,CC1=C(C(=O)Nc2ccc(F)cc2)C(c2cccc(C)c2)n2nc(CCCO)nc2N1 (stereo not given),-0.66
9,Cc1ccc(-c2noc(CN3C(C)CCCC3C)n2)cc1 (stereo not given),3.23
10,CC1CCN(C(=O)CSc2nnc(Cc3cc(=O)[nH]c(=O)[nH]3)n2-c2ccc(Cl)cc2)CC1,-0.15
11,Cc1ccccc1-c1nc(CN2CCC(C(=O)N3CCC(C(N)=O)CC3)CC2)c(C)o1,-2.4
12,COc1ccc(C(=O)c2ccc(OC)c(N)c2)cc1N,-6.12
13,O=C(CC1(O)C(=O)Nc2ccccc21)c1ccc2c(c1)OCO2 (stereo not given),-2.13
14,CCOC(=O)c1[nH]c(C)c(C(=O)NC)c1C,-0.95
15,CN(C1CCCCC1)S(=O)(=O)c1ccc(S(=O)(=O)N2CCN(CCC#N)CC2)cc1,-1.47
16,CC1CCCCC1NC(=O)Cn1ncc2ccccc21 (stereo not given),-1.21
17,CCOC(=O)Cn1c(CCC(=O)O)ccc1-c1ccc(F)cc1,-2.3
18,CCCc1cc(C(=O)Nc2ccc(C(C)=O)cc2)no1,-0.27
19,CCOC(=O)CN1C(=O)C(=O)c2cccc(C)c21,-4.97
20,CCOc1ccc(NC(=O)C(C)Sc2nnc(C)n2C)cc1 (stereo not given),-0.82

row,SMILES,viability increase [%]
1,COc1cccc(CNC(=O)Cn2c(=O)oc3ccccc32)c1OC,-0.35
2,Oc1c(C(c2ccccc2)N2CCc3ccccc3C2)sc2ncnn12 (stereo not given),3.99
3,CCSc1nnc(N2C(=O)CC(c3ccsc3)C3=C2CC(C)(C)CC3=O)s1 (stereo not given),-1.55
4,Cc1ccnc2c(N3C(=O)C4C5C=CC(C5)C4(C)C3=O)cccc12 (stereo not given),-0.94
5,CCN(CC)C(=O)c1ccc(CS(=O)(=O)c2ccc(OC)cc2)o1,-1.02
6,CCCCCn1c(=O)[nH]c2cc(C(=O)NCCCN3CCCCC3)ccc2c1=O,-2.74
7,CC(C)c1nccn1S(=O)(=O)c1cc(Cl)ccc1Cl,0
8,CCOC(=O)N1CCC(NC(=O)C2CCCN(C(=O)c3cc4sccc4n3C)C2)CC1 (stereo not given),0.63
9,CCCCNC(=O)Cn1c(=O)n(C)c2ccccc21,-0.03
10,Cc1c(C#N)c2ccccc2n1CC(=O)N1CCc2ccccc2C1,-3.16
11,O=C(COc1ccc2ccccc2c1)N1CCCC1,-0.13
12,CCC(=O)N1CCN(c2nc(-c3ccccc3)c3c(c2C#N)CCCC3)CC1,-5.2
13,CC1(C)CC(=O)c2cnc(NC(=O)Cc3ccc(Cl)cc3)nc2C1,2.03
14,CCOCCOc1nc2c(c(=O)n(C)c(=O)n2C)n1Cc1ccc(C)cc1,0.37
15,CCN(C(=O)c1cc(Cl)ccc1OC)c1ccccc1,-2.05
16,Cc1cccc(-n2ncc3c(N(CCO)CCO)ncnc32)c1,-1.41
17,N#CCCN1CCN(S(=O)(=O)c2ccc(S(=O)(=O)NC3CCCCC3)cc2)CC1,-0.74
18,Cc1c(C)c2ccc(OC3CCCCC3=O)cc2oc1=O (stereo not given),0.57
19,COc1ccc(-n2c(Cc3cccn3C)nnc2SCC(=O)Nc2ccc(Cl)cc2)cc1,-6.37
20,Cc1cc(C(N)=O)c2cc(Br)ccc2n1,-2.23

# Assay: viability of HCT116 without oncogenic beta-catenin – human colon tumor cells, pilot screen (AID 823);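 also: 0% = wells killed by 20 µM Hyamine and 100% = untreated DMSO cell wells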
# Conditions: HCT116 beta-catenin knockout viability, CellTiter-Glo, 60 h; at 10 µM; hits give low values
row,SMILES,viability
1,CCOc1ccc(N2CC(C(=O)Nc3ccccc3OC)CC2=O)cc1 (stereo not given),102%
2,O=C(Cn1ncc2c1-c1ccccc1OC2)N1CCN(c2ccccn2)CC1,99.9%
3,CC1CN(c2c3c(nc4ncnn24)CCCC3)CC(C)O1 (stereo not given),88.9%
4,CCOC(=O)C(CC)n1nc(C)n2c(cc3sccc32)c1=O (stereo not given),99.8%
5,CCOC(=O)CN(C(=O)c1ccccc1)c1ccccc1C,91.8%
6,Cc1ccc(-n2ncc3c(N4CCCC(C)C4)ncnc32)c(C)c1 (stereo not given),80.5%
7,CCN1CCN(C(c2cccs2)C(C)NC(=O)c2ccccc2)CC1 (stereo not given),101%
8,CC1=C(C(=O)Nc2ccc(F)cc2)C(c2cccc(C)c2)n2nc(CCCO)nc2N1 (stereo not given),98.2%
9,Cc1ccc(-c2noc(CN3C(C)CCCC3C)n2)cc1 (stereo not given),98.8%
10,CC1CCN(C(=O)CSc2nnc(Cc3cc(=O)[nH]c(=O)[nH]3)n2-c2ccc(Cl)cc2)CC1,105%
11,Cc1ccccc1-c1nc(CN2CCC(C(=O)N3CCC(C(N)=O)CC3)CC2)c(C)o1,92.8%
12,COc1ccc(C(=O)c2ccc(OC)c(N)c2)cc1N,15.2% (active)
13,O=C(CC1(O)C(=O)Nc2ccccc21)c1ccc2c(c1)OCO2 (stereo not given),97.2%
14,CCOC(=O)c1[nH]c(C)c(C(=O)NC)c1C,109%
15,CN(C1CCCCC1)S(=O)(=O)c1ccc(S(=O)(=O)N2CCN(CCC#N)CC2)cc1,97.2%
16,CC1CCCCC1NC(=O)Cn1ncc2ccccc21 (stereo not given),98.6%
17,CCOC(=O)Cn1c(CCC(=O)O)ccc1-c1ccc(F)cc1,102%
18,CCCc1cc(C(=O)Nc2ccc(C(C)=O)cc2)no1,98.5%
19,CCOC(=O)CN1C(=O)C(=O)c2cccc(C)c21,88.4%
20,CCOc1ccc(NC(=O)C(C)Sc2nnc(C)n2C)cc1 (stereo not given),95.7%

row,SMILES,viability
1,COc1cccc(CNC(=O)Cn2c(=O)oc3ccccc32)c1OC,104%
2,Oc1c(C(c2ccccc2)N2CCc3ccccc3C2)sc2ncnn12 (stereo not given),97.1%
3,CCSc1nnc(N2C(=O)CC(c3ccsc3)C3=C2CC(C)(C)CC3=O)s1 (stereo not given),103%
4,Cc1ccnc2c(N3C(=O)C4C5C=CC(C5)C4(C)C3=O)cccc12 (stereo not given),93.3%
5,CCN(CC)C(=O)c1ccc(CS(=O)(=O)c2ccc(OC)cc2)o1,97.4%
6,CCCCCn1c(=O)[nH]c2cc(C(=O)NCCCN3CCCCC3)ccc2c1=O,75.1%
7,CC(C)c1nccn1S(=O)(=O)c1cc(Cl)ccc1Cl,103%
8,CCOC(=O)N1CCC(NC(=O)C2CCCN(C(=O)c3cc4sccc4n3C)C2)CC1 (stereo not given),96.7%
9,CCCCNC(=O)Cn1c(=O)n(C)c2ccccc21,106%
10,Cc1c(C#N)c2ccccc2n1CC(=O)N1CCc2ccccc2C1,92.9%
11,O=C(COc1ccc2ccccc2c1)N1CCCC1,96.2%
12,CCC(=O)N1CCN(c2nc(-c3ccccc3)c3c(c2C#N)CCCC3)CC1,75.8%
13,CC1(C)CC(=O)c2cnc(NC(=O)Cc3ccc(Cl)cc3)nc2C1,94.4%
14,CCOCCOc1nc2c(c(=O)n(C)c(=O)n2C)n1Cc1ccc(C)cc1,82.3%
15,CCN(C(=O)c1cc(Cl)ccc1OC)c1ccccc1,89.5%
16,Cc1cccc(-n2ncc3c(N(CCO)CCO)ncnc32)c1,94.9%
17,N#CCCN1CCN(S(=O)(=O)c2ccc(S(=O)(=O)NC3CCCCC3)cc2)CC1,103%
18,Cc1c(C)c2ccc(OC3CCCCC3=O)cc2oc1=O (stereo not given),104%
19,COc1ccc(-n2c(Cc3cccn3C)nnc2SCC(=O)Nc2ccc(Cl)cc2)cc1,47.6%
20,Cc1cc(C(N)=O)c2cc(Br)ccc2n1,98.3%

# From PubChem BioAssay
